In PubChem BioAssay (EPA / NIEHS):
Where “and” joins values, the source holds several entries; their conditions need not be identical. Identical values can stand only once. Records with an inconclusive call do not appear. More than one record can exist for a structure, and the calls need not agree. Calls of active or inactive are those of the source. Rule for the calls, unless noted: active = hit-call score of the fitted dose curve at least 0.9, where 1 is the maximum; inconclusive = response in the unintended direction; inactive = score below 0.9.

How the values were obtained:
[1] = target: Estrogen receptor (Homo sapiens) (UniProt P03372); assay: OT_ERa_GFPERaERE_0480: Odyssey Thera (OT) 8-hour HeLa Transcription Induction Assay for Estrogen Receptor (AID 2283381; active = hit-call score of the fitted dose curve at least 0.9, where 1 is the maximum; inactive = score below 0.9)
Sequence of Estrogen receptor (Homo sapiens) (P03372 whole entry, looked up): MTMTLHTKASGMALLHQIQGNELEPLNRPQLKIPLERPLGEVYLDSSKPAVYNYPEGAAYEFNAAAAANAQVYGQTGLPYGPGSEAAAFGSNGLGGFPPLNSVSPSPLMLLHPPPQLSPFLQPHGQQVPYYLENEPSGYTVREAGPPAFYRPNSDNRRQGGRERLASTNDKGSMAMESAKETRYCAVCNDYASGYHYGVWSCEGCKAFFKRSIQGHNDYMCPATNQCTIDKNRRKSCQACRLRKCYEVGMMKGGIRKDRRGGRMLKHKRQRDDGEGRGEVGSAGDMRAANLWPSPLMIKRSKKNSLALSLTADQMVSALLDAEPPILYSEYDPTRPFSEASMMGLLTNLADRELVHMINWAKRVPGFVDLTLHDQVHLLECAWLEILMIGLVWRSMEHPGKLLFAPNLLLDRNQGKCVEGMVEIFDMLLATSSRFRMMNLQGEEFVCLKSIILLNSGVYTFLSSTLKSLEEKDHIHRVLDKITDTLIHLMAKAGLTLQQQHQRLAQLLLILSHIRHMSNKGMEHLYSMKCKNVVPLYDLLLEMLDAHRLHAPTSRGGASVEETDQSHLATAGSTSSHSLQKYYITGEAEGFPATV
Procedure, shortened: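 Cells (HeLa) receive compound; after 8 h, reporter fluorescence is imaged and quantified by high-content analysis. Gain-of-signal relative to DMSO gives the endpoint.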

[2] = target: Estrogen receptor (Homo sapiens) (UniProt P03372); assay: OT_ERa_GFPERaERE_0120: Odyssey Thera (OT) 2-hour HeLa Transcription Induction Assay for Estrogen Receptor (AID 2283382)
Procedure, shortened: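 Measures ESR1 pathway reporter gain-of-signal in HeLa cells after a 2-hour treatment, detected as fluorescent protein induction by microscopy, DMSO as baseline.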

[3] = target: Retinoic acid receptor RXR-alpha (Homo sapiens) (UniProt P19793); assay: OT_NURR1_NURR1RXRa_1440: Odyssey Thera (OT) 24-hour HEK293T Protein Complementation Assay for Nurr1/retinoid X receptor (RXR) (AID 2283386)
Sequence of Retinoic acid receptor RXR-alpha (Homo sapiens) (P19793 whole entry, looked up, the tested form may be a part): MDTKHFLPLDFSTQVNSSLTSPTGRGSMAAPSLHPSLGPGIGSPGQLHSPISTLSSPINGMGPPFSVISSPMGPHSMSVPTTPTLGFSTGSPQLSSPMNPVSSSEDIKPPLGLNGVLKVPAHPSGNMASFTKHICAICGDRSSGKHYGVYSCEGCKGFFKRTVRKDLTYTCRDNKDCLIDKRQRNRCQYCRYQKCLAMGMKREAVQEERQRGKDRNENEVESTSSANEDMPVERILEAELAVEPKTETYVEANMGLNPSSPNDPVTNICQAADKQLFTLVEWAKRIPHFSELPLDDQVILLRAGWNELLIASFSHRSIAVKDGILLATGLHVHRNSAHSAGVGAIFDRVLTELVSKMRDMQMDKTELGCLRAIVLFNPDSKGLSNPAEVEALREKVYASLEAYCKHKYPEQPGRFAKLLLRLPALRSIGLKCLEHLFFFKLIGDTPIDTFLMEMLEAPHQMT
Procedure, shortened: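 Measured as fluorescence from a reconstituted split reporter, this 24 h HEK293T complementation assay scores compound-induced gain of Nurr1/RXRα association relative to DMSO.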

[4] = target: Peroxisome proliferator-activated receptor gamma (Homo sapiens) (UniProt P37231); assay: OT_PPARg_PPARgSRC1_0480: Odyssey Thera (OT) 8-hour Protein-Complementation Assay for Peroxisome Proliferator-activated Receptor Gamma / SRC-1 Co-activator (AID 2283387)
Sequence of Peroxisome proliferator-activated receptor gamma (Homo sapiens) (P37231 whole entry, looked up, the tested form may be a part): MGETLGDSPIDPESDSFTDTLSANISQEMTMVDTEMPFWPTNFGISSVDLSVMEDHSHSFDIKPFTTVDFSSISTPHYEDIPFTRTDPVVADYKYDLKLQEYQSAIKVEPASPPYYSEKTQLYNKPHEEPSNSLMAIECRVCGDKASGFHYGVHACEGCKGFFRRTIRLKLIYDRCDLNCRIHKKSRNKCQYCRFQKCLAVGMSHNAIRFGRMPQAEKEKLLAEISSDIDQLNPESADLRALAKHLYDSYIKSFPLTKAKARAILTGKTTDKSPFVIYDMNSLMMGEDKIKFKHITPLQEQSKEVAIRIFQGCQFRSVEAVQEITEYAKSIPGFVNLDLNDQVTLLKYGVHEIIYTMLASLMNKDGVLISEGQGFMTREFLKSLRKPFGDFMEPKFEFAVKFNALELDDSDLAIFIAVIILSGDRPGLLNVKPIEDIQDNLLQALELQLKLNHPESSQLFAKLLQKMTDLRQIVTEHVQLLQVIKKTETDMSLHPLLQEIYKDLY
Procedure, shortened: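 Split-YFP (IFP1/IFP2) PPARg/SRC-1 reporter, HEK293T, 37 °C, 5% CO2; 8 h compound; formaldehyde fix + Draq5; high-content imaging, N/C ratio, ≥350 cells/image, positive direction vs DMSO.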

[5] = target: Peroxisome proliferator-activated receptor gamma (Homo sapiens) (UniProt P37231); assay: OT_PPARg_PPARgSRC1_1440: Odyssey Thera (OT) 24-hour Protein-Complementation Assay for Peroxisome Proliferator-activated Receptor Gamma/ SRC-1 Co-activator (AID 2283388)
Procedure, shortened: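 HEK293T transiently transfected with PPARg/SRC-1 split-Venus YFP fusions 48 h before dosing, then treated 24 h at 37C. Fixed cells imaged; nuclear/cytoplasmic 488 nm fluorescence ratio, gain of signal versus DMSO.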

[6] = read-out: Fatty acid synthase (Homo sapiens) (UniProt P49327); assay: LTEA_HepaRG_FASN: Life Technologies and Expression Analysis (LTEA) Assay for Fatty Acid Synthase (FASN) using HepaRG (AID 2283448; active = hit-call score of the fitted dose curve at least 0.9, where 1 is the maximum; inactive = score below 0.9;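 for AC50: differentiated human HepaRG liver cells in serum-free induction medium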); conditions: mRNA level, 48 h; actives raise or lower the signal
Procedure, shortened: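 Transcript-level assay: HepaRG liver cells are treated for 48 h across an eight-point range topping at 100 uM, and FASN mRNA, normalized to three housekeeping genes, is compared with DMSO controls in both directions.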

[7] = target: Bile acid receptor (Homo sapiens) (UniProt Q96RI1); assay: OT_FXR_FXRSRC1_0480: Odyssey Thera (OT) 8-hour HEK293T Protein-Complementation Assay for Farnesoid X receptor/SRC-1 Co-activator (AID 2283383)
Sequence of Bile acid receptor (Homo sapiens) (Q96RI1 whole entry, looked up, the tested form may be a part): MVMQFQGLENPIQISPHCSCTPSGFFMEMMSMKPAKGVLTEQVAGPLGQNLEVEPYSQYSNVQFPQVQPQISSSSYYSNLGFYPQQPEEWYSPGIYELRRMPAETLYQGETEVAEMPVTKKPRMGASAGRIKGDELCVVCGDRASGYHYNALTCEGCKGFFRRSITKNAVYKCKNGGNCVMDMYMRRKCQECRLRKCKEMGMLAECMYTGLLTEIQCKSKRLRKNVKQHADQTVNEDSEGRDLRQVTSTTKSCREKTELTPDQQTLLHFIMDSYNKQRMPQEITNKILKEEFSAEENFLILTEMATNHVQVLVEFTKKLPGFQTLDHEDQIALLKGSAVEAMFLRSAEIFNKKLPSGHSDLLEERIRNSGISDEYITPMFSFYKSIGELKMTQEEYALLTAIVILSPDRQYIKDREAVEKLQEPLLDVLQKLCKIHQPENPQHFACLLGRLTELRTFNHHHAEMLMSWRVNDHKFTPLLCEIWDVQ
Procedure, shortened: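 Co-activator recruitment to FXR was measured in living HEK293T cells, where interaction of the two fused partners restored an active fluorescent reporter. Signal gain after 8 h treatment was referenced to DMSO.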

[8] = target: Bile acid receptor (Homo sapiens) (UniProt Q96RI1); assay: OT_FXR_FXRSRC1_1440: Odyssey Thera (OT) 24-hour HEK293T Protein-Complementation Assay for Farnesoid X receptor/SRC-1 Co-activator (AID 2283384)
Procedure, shortened: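 Cell-based binding reporter: interaction of FXR with SRC-1 brings reporter fragments together, giving a fluorescence signal read 24 h after dosing of HEK293T cells.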

[9] = target: Retinoic acid receptor RXR-alpha (Homo sapiens) (UniProt P19793); assay: OT_NURR1_NURR1RXRa_0480: Odyssey Thera (OT) 8-hour HEK293T Protein Complementation Assay for Nurr1/retinoid X receptor (RXR) (AID 2283385)
Procedure, shortened: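 Compounds are applied to HEK293T cells carrying Nurr1 and RXRα linked to reporter fragments. After 8 h, fluorescence intensity reports heterodimer formation, with DMSO as baseline.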

[10] = CEETOX_H295R_11DCORT: CeeTox H295R High-throughput Steroidogenesis Assay for 11-Deoxycortisol (11DCORT) (AID 2283432; active = hit-call score of the fitted dose curve at least 0.9, where 1 is the maximum; inactive = score below 0.9;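 for AC50: 11-deoxycortisol secreted into the medium measured by LC-MS/MS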); conditions: actives raise or lower the signal
Procedure, shortened: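 Steroidogenesis in human H295R cells: 48 h chemical exposure after forskolin priming, 11-deoxycortisol measured by LC-MS/MS.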

[11] = CEETOX_H295R_OHPREG: CeeTox H295R High-throughput Steroidogenesis Assay for OH-Pregnenolone (OHPREG) (AID 2283434; active = hit-call score of the fitted dose curve at least 0.9, where 1 is the maximum; inactive = score below 0.9); conditions: actives raise or lower the signal
Procedure, shortened: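 Hormone levels in spent medium were measured by tandem mass spectrometry following liquid-liquid extraction. Cells (H295R) had been forskolin-stimulated (10 uM, 48 h) before a 48 h chemical exposure at 0.1% DMSO, with activity fitted in both directions against DMSO.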

[12] = CEETOX_H295R_OHPROG: CeeTox H295R High-throughput Steroidogenesis Assay for OH-Progesterone (OHPROG) (AID 2283435; active = hit-call score of the fitted dose curve at least 0.9, where 1 is the maximum; inactive = score below 0.9;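 for AC50: human adrenal H295R cells primed 48 h with 10 µM forskolin; 17alpha-hydroxyprogesterone secreted into medium measured by HPLC-MS/MS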); conditions: actives raise or lower the signal
Procedure, shortened: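 Secreted 17alpha-hydroxyprogesterone is read by tandem MS from media of forskolin-primed H295R cells dosed with chemical for 48 h. Activity is fitted in both directions against DMSO baseline; cytotoxic concentrations are re-tested diluted.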

[13] = CEETOX_H295R_CORTIC: CeeTox H295R High-throughput Steroidogenesis Assay for Corticosterone (CORTIC) (AID 2283437; active = hit-call score of the fitted dose curve at least 0.9, where 1 is the maximum; inactive = score below 0.9;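 note: corticosterone secreted into medium quantified by mass spectrometry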;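 for AC50: human H295R adrenal cells prestimulated with forskolin before chemical exposure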); conditions: actives raise or lower the signal
Procedure, shortened: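 Corticosterone secreted into medium is measured by reverse-phase HPLC with tandem MS following liquid-liquid extraction. Cells are forskolin-stimulated (10 uM, 48 h) before 48 h test exposure; activity fitted in both directions against DMSO.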

[14] = CEETOX_H295R_CORTISOL: CeeTox H295R High-throughput Steroidogenesis Assay for Cortisol (AID 2283438; active = hit-call score of the fitted dose curve at least 0.9, where 1 is the maximum; inactive = score below 0.9;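 note: cortisol secreted into medium quantified by LC-MS/MS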); conditions: actives raise or lower the signal
Procedure, shortened: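 Human adrenocortical H295R cells (passage ≤10) received test chemicals for 48 h after forskolin priming. Secreted cortisol was measured by LC-MS/MS.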

[15] = CEETOX_H295R_DOC: CeeTox H295R High-throughput Steroidogenesis Assay for DOC (AID 2283439; active = hit-call score of the fitted dose curve at least 0.9, where 1 is the maximum; inactive = score below 0.9); conditions: actives raise or lower the signal
Procedure, shortened: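 Secreted DOC was quantified from H295R media by HPLC-MS/MS after 48 h chemical exposure following 48 h forskolin (10 uM) prestimulation. Values were fitted in both directions relative to DMSO, the negative control and baseline.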

[16] = CEETOX_H295R_ESTRADIOL: CeeTox H295R High-throughput Steroidogenesis Assay for Estradiol (AID 2283440; active = hit-call score of the fitted dose curve at least 0.9, where 1 is the maximum; inactive = score below 0.9;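 note: estradiol secreted into medium quantified by LC-MS/MS after dansyl derivatisation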); conditions: actives raise or lower the signal
Procedure, shortened: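 H295R cells pre-stimulated 48 h with 10 uM forskolin, then exposed 48 h to chemical in 0.1% DMSO. Medium estradiol quantified by MTBE extraction, dansyl derivatisation and HPLC-MS/MS; bidirectional fit versus DMSO; MTT viability required >/=70%.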

[17] = CEETOX_H295R_ESTRONE: CeeTox H295R High-throughput Steroidogenesis Assay for Estrone (AID 2283441; active = hit-call score of the fitted dose curve at least 0.9, where 1 is the maximum; inactive = score below 0.9;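 note: estrone secreted into medium measured by LC-MS/MS after dansyl derivatization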;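 for AC50: human adrenal H295R cells prestimulated with forskolin for two days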); conditions: actives raise or lower the signal
Procedure, shortened: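 H295R cells; 48 h forskolin (10 uM) prestimulation; 48 h compound exposure, 0.1% DMSO final. Medium estrone: MTBE extraction, dansyl derivatization, HPLC-MS/MS. Bidirectional fit vs DMSO.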

[18] = CEETOX_H295R_PROG: CeeTox H295R High-throughput Steroidogenesis Assay for Progesterone (PROG) (AID 2283442; active = hit-call score of the fitted dose curve at least 0.9, where 1 is the maximum; inactive = score below 0.9;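 for AC50: human H295R adrenal cells primed with 10 µM forskolin before dosing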); conditions: actives raise or lower the signal
Procedure, shortened: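 H295R adrenal cells prestimulated 48 h with 10 uM forskolin, then exposed 48 h to test chemical in 0.1% DMSO. Progesterone in medium quantified by HPLC-MS/MS after MTBE extraction; viability checked by MTT in same wells.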

[19] = read-out: Tumor necrosis factor receptor superfamily member 6 (Homo sapiens) (UniProt P25445); assay: LTEA_HepaRG_FAS: Life Technologies and Expression Analysis (LTEA) Assay for Fas cell surface death receptor (FAS) using HepaRG (AID 2283447; active = hit-call score of the fitted dose curve at least 0.9, where 1 is the maximum; inactive = score below 0.9); conditions: mRNA level, 48 h; actives raise or lower the signal
Procedure, shortened: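 FAS transcript level was measured by TaqMan qRT-PCR against three housekeeping genes after 48 h chemical exposure. Cells were HepaRG, 0.5% DMSO vehicle, with a top concentration of 100 uM and half-log dilutions over eight points, in duplicate.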

[20] = CEETOX_H295R_ANDR: CeeTox H295R High-throughput Steroidogenesis Assay for Androstenedione (ANDR) (AID 2283436; active = hit-call score of the fitted dose curve at least 0.9, where 1 is the maximum; inactive = score below 0.9;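 note: human H295R adrenal cells exposed for 48 h with androstenedione measured in medium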); conditions: actives raise or lower the signal
Procedure, shortened: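 Read-out is androstenedione secreted into medium, measured by tandem mass spectrometry after liquid-liquid extraction. Cells were H295R, dosed for 48 h per modified OECD 456; activity fitted in both directions relative to DMSO.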

Measured: AC50

Sequence of Fatty acid synthase (Homo sapiens) (P49327 whole entry, looked up): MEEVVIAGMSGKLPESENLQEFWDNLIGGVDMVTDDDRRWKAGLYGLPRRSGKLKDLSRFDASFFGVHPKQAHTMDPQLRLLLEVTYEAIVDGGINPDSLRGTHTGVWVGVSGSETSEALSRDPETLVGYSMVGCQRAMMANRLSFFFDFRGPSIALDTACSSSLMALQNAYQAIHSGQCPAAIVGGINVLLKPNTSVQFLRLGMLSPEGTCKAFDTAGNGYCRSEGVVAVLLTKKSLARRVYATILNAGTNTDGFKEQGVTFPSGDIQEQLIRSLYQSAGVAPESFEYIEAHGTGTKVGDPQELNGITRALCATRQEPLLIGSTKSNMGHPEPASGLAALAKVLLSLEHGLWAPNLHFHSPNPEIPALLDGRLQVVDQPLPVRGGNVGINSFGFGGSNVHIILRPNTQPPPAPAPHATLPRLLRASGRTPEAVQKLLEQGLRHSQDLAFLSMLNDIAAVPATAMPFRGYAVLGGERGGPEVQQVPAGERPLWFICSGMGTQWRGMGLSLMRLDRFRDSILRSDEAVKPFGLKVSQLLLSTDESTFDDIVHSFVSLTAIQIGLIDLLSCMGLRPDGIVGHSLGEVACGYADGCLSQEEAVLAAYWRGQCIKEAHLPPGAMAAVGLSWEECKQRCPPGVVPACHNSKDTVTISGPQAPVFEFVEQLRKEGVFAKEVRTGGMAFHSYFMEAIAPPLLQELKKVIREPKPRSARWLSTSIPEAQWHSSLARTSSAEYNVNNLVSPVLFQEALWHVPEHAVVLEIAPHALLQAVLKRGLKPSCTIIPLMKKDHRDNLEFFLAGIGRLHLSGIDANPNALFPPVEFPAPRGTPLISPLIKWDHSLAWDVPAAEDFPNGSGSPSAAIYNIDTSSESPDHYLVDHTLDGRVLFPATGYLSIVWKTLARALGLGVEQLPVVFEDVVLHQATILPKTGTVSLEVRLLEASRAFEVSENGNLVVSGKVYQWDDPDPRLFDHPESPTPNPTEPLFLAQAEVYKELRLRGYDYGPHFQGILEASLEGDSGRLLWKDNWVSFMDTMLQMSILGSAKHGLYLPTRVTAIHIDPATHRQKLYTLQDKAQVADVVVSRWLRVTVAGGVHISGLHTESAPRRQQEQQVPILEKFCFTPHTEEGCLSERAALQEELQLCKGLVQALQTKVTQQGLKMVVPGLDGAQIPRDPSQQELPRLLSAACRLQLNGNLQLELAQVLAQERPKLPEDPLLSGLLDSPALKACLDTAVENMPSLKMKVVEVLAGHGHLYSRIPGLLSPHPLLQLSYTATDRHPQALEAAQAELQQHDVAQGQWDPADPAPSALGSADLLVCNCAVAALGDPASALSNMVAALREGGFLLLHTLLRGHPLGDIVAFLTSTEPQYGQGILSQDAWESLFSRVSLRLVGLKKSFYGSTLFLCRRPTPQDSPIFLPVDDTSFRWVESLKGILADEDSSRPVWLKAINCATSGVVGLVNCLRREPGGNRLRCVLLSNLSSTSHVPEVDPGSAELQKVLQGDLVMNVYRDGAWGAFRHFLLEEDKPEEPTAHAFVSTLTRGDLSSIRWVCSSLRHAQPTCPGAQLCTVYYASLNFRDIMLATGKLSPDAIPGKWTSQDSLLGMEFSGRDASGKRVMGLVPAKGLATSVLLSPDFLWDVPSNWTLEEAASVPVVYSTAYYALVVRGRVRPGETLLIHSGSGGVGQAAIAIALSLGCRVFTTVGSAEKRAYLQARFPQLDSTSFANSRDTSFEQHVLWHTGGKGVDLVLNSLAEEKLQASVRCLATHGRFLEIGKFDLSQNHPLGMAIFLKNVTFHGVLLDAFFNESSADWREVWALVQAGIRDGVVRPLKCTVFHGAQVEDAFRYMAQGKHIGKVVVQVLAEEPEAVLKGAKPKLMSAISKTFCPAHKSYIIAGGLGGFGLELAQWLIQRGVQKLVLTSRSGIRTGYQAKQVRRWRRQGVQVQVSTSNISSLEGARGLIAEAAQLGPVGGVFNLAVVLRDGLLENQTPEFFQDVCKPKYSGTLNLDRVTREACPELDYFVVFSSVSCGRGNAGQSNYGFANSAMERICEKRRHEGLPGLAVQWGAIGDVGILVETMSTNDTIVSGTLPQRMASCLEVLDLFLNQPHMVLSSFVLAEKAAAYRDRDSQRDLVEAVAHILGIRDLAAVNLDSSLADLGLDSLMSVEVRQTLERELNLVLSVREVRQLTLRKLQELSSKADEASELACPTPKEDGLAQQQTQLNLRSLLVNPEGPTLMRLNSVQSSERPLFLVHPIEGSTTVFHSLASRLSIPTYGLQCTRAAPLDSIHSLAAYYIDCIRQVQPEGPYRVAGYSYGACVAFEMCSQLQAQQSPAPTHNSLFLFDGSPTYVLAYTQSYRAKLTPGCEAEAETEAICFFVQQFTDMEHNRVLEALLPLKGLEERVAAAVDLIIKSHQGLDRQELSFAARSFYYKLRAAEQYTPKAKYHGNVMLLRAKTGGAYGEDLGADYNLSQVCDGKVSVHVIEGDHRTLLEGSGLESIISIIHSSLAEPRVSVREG

CC(C)CCO
inactive: [1] | [2] | [3] | [4] | [5] | [6]

CC[C@H](C)C(=O)O[C@H]1C[C@@H](C)C=C2C=C[C@H](C)[C@H](CC[C@@H]3C[C@@H](O)CC(=O)O3)[C@H]21
active: [7] 32 µM | [8] 34.8 µM | [10] 2.84 µM | [11] 26 nM | [12] 2.96 µM | [13] 94 nM | [15] 641 nM | [6] 12.1 µM
not listed: [4] | [20]
inactive: all other assays above

O=C(O)c1cccc(Oc2ccccc2)c1
inactive: [1] | [2] | [9] | [3] | [5] | [19] | [6]

COC(=O)c1ccccc1O
inactive: [1] | [2] | [9] | [19] | [6]

Cn1cnc([N+](=O)[O-])c1Sc1ncnc2nc[nH]c12
inactive: [1] | [2] | [9] | [3] | [5] | [19] | [6]

O=C(NS(=O)(=O)/C=C/c1ccccc1)c1ccc(F)cc1Cl
active: [9] 27.4 µM | [3] 15.2 µM | [5] 50 µM
inactive: [1] | [2] | [4] | [19] | [6]

CCCCC(CC)COC(=O)CCCCCCCCC(=O)OCC(CC)CCCC (stereo not given)
inactive: [1] | [2] | [7] | [8] | [9] | [3] | [4] | [5] | [19] | [6]

CC[C@H]1CC[C@H](NCc2cc3c(cc2OC)[C@H]2C[C@H]2C(=O)N3C)[C@H](c2ccccc2)N1
active: [16] 6.19 µM | [17] 7.37 µM | [6] 57.7 µM
not listed: [7] | [8] | [20]
inactive: all other assays above

Cc1ccc(N)cc1O
active: [3] 50 µM | [12] 39.8 µM | [16] 40.9 µM | [18] 50 µM | [6] 26.3 µM
inactive: [1] | [2] | [9] | [3] | [4] | [5] | [10] | [11] | [20] | [13] | [14] | [15] | [17] | [19]

Cn1c(=O)cc(Oc2ccc(F)cc2F)c2cnc(NCC(C)(C)O)nc21
active: [10] 8.38 µM
not listed: [4] | [9] | [20]
inactive: all other assays above

CCC(C)(C)C(=O)O[C@H]1C[C@@H](C)C=C2C=C[C@H](C)[C@H](CC[C@@H]3C[C@@H](O)CC(=O)O3)[C@H]21
active: [10] 0.338 µM | [12] 0.809 µM | [15] 581 nM | [18] 0.24 µM | [6] 10.9 µM
not listed: [7] | [8] | [20]
inactive: all other assays above

CC(C)CCCCCCCOC(=O)CCCCC(=O)OCCCCCCCC(C)C
inactive: [7] | [8] | [3] | [4] | [5] | [19] | [6]

CCc1cc(SCc2sc(-c3ccc(C(F)(F)F)cc3)nc2CN2CCN(c3ccc(OC)cc3)CC2)ccc1OCC(=O)O
inactive: [7]
active: [8] 12 µM | [4] 345 nM and 1.09 µM | [5] 723 nM and 1.02 µM | [19] 26.2 µM | [6] 71.3 µM

COc1ccc(/C=C/S(=O)(=O)NC(=O)c2ccc(C)cc2Cl)cc1
active: [8] 7.84 µM | [9] 24 µM | [3] 29 µM | [5] 60.6 µM | [12] 17.7 µM
not listed: [1] | [2] | [4] | [16] | [17] | [20]
inactive: all other assays above

Cc1ccc(C)c(O)c1
inactive: [7] | [8] | [9] | [3] | [5] | [19] | [6]

COc1ccc2sc(C(=O)Nc3nnn[nH]3)c(OC(C)C)c2c1
active: [19] 63.8 µM | [6] 89.1 µM
inactive: [1] | [2] | [4] | [5]

CN(C)c1ccc(Cc2ccc(N(C)C)cc2)cc1
inactive: [8] | [9] | [3] | [4] | [5] | [10] | [11] | [12] | [14] | [15] | [6]
active: [7] 28 µM | [9] 35.1 µM | [18] 3.81 µM | [19] 50 µM

CCCCCCCCCCCCCCCO
active: [18] 14.8 µM
inactive: [7] | [9] | [3] | [5] | [11] | [12] | [19] | [6]
